Records with an inconclusive call do not appear. The source made the active and inactive calls. Calls come from the whole dose curve; as a rule, active = well fitted inhibition curve with a large enough effect; inconclusive = small, poorly fitted or top-dose-only effect; inactive = flat fitted curve, though single readings scatter. Where a SMILES comes first, the peptide text is derived from it. Bridges are numbered along the chain shown (N, C = ends). [ ]: non-standard residue; d: D form. hArg = N=C(N)NCCCC[C@H](N)C(=O)O; Mpa = O=C(O)CCS
Assays:
Assay in all cases: qHTS profiling for inhibitors of Plasmodium falciparum proliferation (AID 504749); note: nearly all actives have a fitted effect of over 60% in size
Details in all cases: P. falciparum in erythrocytes, SYBR Green DNA, 72 h; series mostly up to 28.7 µM
[1] = test system: CP237
Summary of the method: (§1)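 P. falciparum-infected erythrocytes (0.3% parasitemia, 2.5% hematocrit) incubated with compound 72 h at 37 C, 5% CO2. Parasite DNA detected by SYBR Green after lysis, overnight at room temperature; normalised to 0.29 uM artemisinin and DMSO.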

[2] = test system: CP238
Summary of the method: as §1

[3] = test system: CP247
Summary of the method: as §1

[4] = test system: CP250
Summary of the method: as §1

[5] = test system: CP252
Summary of the method: as §1

[6] = test system: CP256
Summary of the method: as §1

[7] = test system: CP260
Summary of the method: as §1

[8] = test system: CP262
Summary of the method: as §1

[9] = test system: CP265
Summary of the method: as §1

[10] = test system: CP266
Summary of the method: as §1

Measured: Potency

O=c1[nH]c2cc(C(F)(F)F)c(N3CCOCC3)cc2n(CP(=O)(O)O)c1=O
inactive: [1] | [2] | [3] | [4] | [5] | [6] | [7] | [8] | [9] | [10]

CN/C(=C\[N+](=O)[O-])NCCSCc1csc(CN(C)C)n1
inactive: [1] | [2] | [3] | [4] | [5] | [6] | [7] | [8] | [9]

Cc1ccsc1C(=CCCN1CCC[C@@H](C(=O)O)C1)c1sccc1C
inactive: [1] | [2] | [3] | [4] | [5] | [6] | [7] | [8] | [9]

CC(=O)NCc1c(I)c(NC(C)=O)c(I)c(C(=O)O)c1I
inactive: [1] | [2] | [3] | [4] | [5] | [6] | [7] | [8] | [9] | [10]

Cc1ccc(S(=O)(=O)NC(=O)NC2CCCCC2)cc1
inactive: [1] | [2] | [3] | [4] | [5] | [6] | [7] | [8] | [9] | [10]

O=C(NCCCN1CCOCC1)c1ccc(Cl)cc1
inactive: [1] | [2] | [3] | [4] | [5] | [6] | [7] | [8] | [9] | [10]

OCC(O)CS (stereo unspecified)
inactive: [1] | [2] | [3] | [4] | [5] | [6] | [7] | [8] | [9] | [10]

CCS(=O)(=O)CCn1c([N+](=O)[O-])cnc1C
inactive: [1] | [2] | [3] | [4] | [5] | [6] | [7] | [8] | [9] | [10]

Cc1ccc(S(=O)(=O)NC(=O)NC2CCCCCCC2)cc1
inactive: [1] | [2] | [3] | [4] | [5] | [6] | [7] | [8] | [9] | [10]

Cc1ccc(C(C)C)c(O)c1
inactive: [1] | [2] | [3] | [4] | [5] | [6] | [7] | [8] | [9] | [10]

C[C@@H]1CCC[C@H](C)N1
inactive: [1] | [2] | [3] | [4] | [5] | [6] | [7] | [8] | [9] | [10]

C[C@@H]1O[C@@H](OC[C@H]2O[C@@H](Oc3c(-c4ccc(O)c(O)c4)oc4cc(O)cc(O)c4c3=O)[C@H](O)[C@@H](O)[C@@H]2O)[C@H](O)[C@H](O)[C@H]1O
inactive: [1] | [2] | [3] | [4] | [5] | [6] | [7] | [8] | [9]

COc1ccccc1OC(=O)Oc1ccccc1OC
inactive: [1] | [2] | [3] | [4] | [5] | [6] | [7] | [8] | [9] | [10]

COc1ccccc1Oc1c(NS(=O)(=O)c2ccc(C(C)(C)C)cc2)nc(-c2ncccn2)nc1OCCO
inactive: [1] | [2] | [3] | [4] | [5] | [6] | [7] | [8] | [9] | [10]

COc1cc(O)cc(O)c1
inactive: [1] | [2] | [3] | [4] | [5] | [6] | [7] | [8] | [9] | [10]

Cc1c(NC(C)C)c(=O)n(-c2ccccc2)n1C
inactive: [1] | [2] | [3] | [4] | [5] | [6] | [7] | [8] | [9]

NNC(=O)CP(=O)(c1ccccc1)c1ccccc1
inactive: [1] | [2] | [3] | [4] | [5] | [6] | [7] | [8] | [9] | [10]

COC(=O)c1ccc(O)cc1
inactive: [1] | [2] | [3] | [4] | [5] | [6] | [7] | [8] | [9]

Cc1c(C)c2c(c(C)c1OC(=O)c1cccnc1)CC[C@@](C)(CCC[C@H](C)CCC[C@H](C)CCCC(C)C)O2
inactive: [1] | [2] | [3] | [4] | [5] | [6] | [7] | [8] | [9]

CCOc1cc(NC(C)=O)ccc1C(=O)OC
inactive: [1] | [2] | [3] | [4] | [5] | [6] | [7] | [8] | [9]

CCCCCCCC(=O)OCC(COC(=O)CCCCCCC)OC(=O)CCCCCCC
inactive: [1] | [2] | [3] | [4] | [5] | [6] | [7] | [8] | [9]

Cc1c(C(=O)NCCO)[n+](=O)c2ccccc2n1[O-]
inactive: [1] | [2] | [3] | [4] | [5] | [6] | [7] | [8] | [9] | [10]

COC(=O)c1cccnc1
inactive: [1] | [2] | [3] | [4] | [5] | [6] | [7] | [8] | [9] | [10]

NC(=O)NS(=O)(=O)c1ccc(N)cc1
inactive: [1] | [2] | [3] | [4] | [5] | [6] | [7] | [8] | [9] | [10]

Cc1cccc(Nc2ccccc2C(=O)O)c1C
inactive: [1] | [2] | [3] | [4] | [5] | [6] | [7] | [8] | [9] | [10]

Nc1ccc(C(=O)Oc2ccccc2)c(O)c1
inactive: [1] | [2] | [3] | [4] | [5] | [6] | [7] | [8] | [9] | [10]

O=C1CC[C@@H](C(=O)O)N1
inactive: [1] | [2] | [3] | [4] | [5] | [6] | [7] | [8] | [9] | [10]

O=C(O)CCCCC1CCSS1 (stereo unspecified)
inactive: [1] | [2] | [3] | [4] | [5] | [6] | [7] | [8] | [9] | [10]

NS(=O)(=O)c1cc(-c2nn[nH]n2)c(NCc2cccs2)cc1Cl
inactive: [1] | [2] | [3] | [4] | [5] | [6] | [7] | [8] | [9] | [10]

O=C(O)c1ccccc1OP(=O)(O)O
inactive: [1] | [2] | [3] | [4] | [5] | [6] | [7] | [8] | [9] | [10]

CCOC(=O)c1cccnc1
inactive: [1] | [2] | [3] | [4] | [5] | [6] | [7] | [8] | [9] | [10]

NC(=O)[C@@H]1CSSCCC(=O)N[C@@H](CCCCN=C(N)N)C(=O)NCC(=O)N[C@@H](CC(=O)O)C(=O)N[C@@H](Cc2c[nH]c3ccccc23)C(=O)N2CCC[C@H]2C(=O)N1 ([Mpa][hArg]GDWPC-NH2; disulfide 1-7)
inactive: [1] | [2] | [3] | [4] | [5] | [6] | [7] | [8] | [9]

OC[C@@H](O)[C@@H](O)[C@H](O)[C@H](O)CO
inactive: [1] | [2] | [3] | [4] | [5] | [6] | [7] | [8] | [9] | [10]

CC(=O)Oc1cccc(O)c1
inactive: [1] | [2] | [3] | [4] | [5] | [6] | [7] | [8] | [9] | [10]

Nc1ncnc2c1ncn2[C@@H]1O[C@H](COP(=O)(O)O)[C@@H](O)[C@H]1O
inactive: [1] | [2] | [3] | [4] | [5] | [6] | [7] | [8] | [9] | [10]

O=C(O)CCC(=O)O
inactive: [1] | [2] | [3] | [4] | [5] | [6] | [7] | [8] | [9] | [10]

CC(CSC(=O)c1ccccc1)C(=O)N1C[C@@H](Sc2ccccc2)C[C@H]1C(=O)O (stereo partly specified)
inactive: [1] | [2] | [3] | [4] | [5] | [6] | [7] | [8] | [9] | [10]

NNc1nnc(NN)c2ccccc12
inactive: [1] | [2] | [3] | [4] | [5] | [6] | [7] | [8] | [9] | [10]

N[C@@H](Cc1ccc(O)cc1)C(=O)O
inactive: [1] | [2] | [3] | [4] | [5] | [6] | [7] | [8] | [9] | [10]

NCC1CCC(C(=O)Oc2ccc(CCC(=O)O)cc2)CC1 (stereo unspecified)
inactive: [1] | [2] | [3] | [4] | [5] | [6] | [7] | [8] | [9] | [10]

CN1C(C)(C)CCCC1(C)C
inactive: [1] | [2] | [3] | [4] | [5] | [6] | [7] | [8] | [9] | [10]

CCN(CC)CCOC(=O)C(c1ccccc1)c1ccccc1
inactive: [1] | [2] | [3] | [4] | [5] | [6] | [7] | [8] | [9] | [10]

CC(=O)Nc1ccccc1
inactive: [1] | [2] | [3] | [4] | [5] | [6] | [7] | [8] | [9] | [10]

C[N+](C)(C)CC[N+]1(C)Cc2c(Cl)c(Cl)c(Cl)c(Cl)c2C1
inactive: [1] | [2] | [3] | [4] | [5] | [6] | [7] | [8] | [9] | [10]

O=C(O)COC(=O)Cc1ccccc1Nc1c(Cl)cccc1Cl
inactive: [1] | [2] | [3] | [4] | [5] | [6] | [7] | [8] | [9] | [10]

O=C(Cn1ccnc1[N+](=O)[O-])NCc1ccccc1
inactive: [1] | [2] | [3] | [4] | [5] | [6] | [7] | [8] | [9] | [10]

CCc1cccc(CC)c1NC(=O)CN(CC(=O)O)CC(=O)O
inactive: [1] | [2] | [3] | [4] | [5] | [6] | [7] | [8] | [9] | [10]

Cc1cc(C)nc(NS(=O)(=O)c2ccc(N)cc2)n1
inactive: [1] | [2] | [3] | [4] | [5] | [6] | [7] | [8] | [9] | [10]

Cn1c([N+](=O)[O-])cnc1COC(N)=O
inactive: [1] | [2] | [3] | [4] | [5] | [6] | [7] | [8] | [9] | [10]
